Inconclusive results are not listed. Unmarked numbers belong to inactive results. Calls of active or inactive are those of the source. Calls follow the shape of the dose curve; as a rule, active = well fitted activation curve with a large enough effect; inconclusive = small, poorly fitted or top-dose-only effect; inactive = no such curve, though single readings can be large or run the other way.
Potency is read from the fitted curve at half-maximal effect.

This test is described as follows: qHTS Assay for Agonists of the Relaxin Receptor RXFP1: V1B Hit Validation.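 Also: counter-screen in HEK293 cells expressing V1B rather than RXFP1 for selectivity; nearly all actives have a fitted effect of over 65% in size.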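 As to activation: cAMP accumulation with PDE4 inhibitor Ro 20-1724 present during compound exposure; 0% = buffer alone basal and 100% = 29 nM porcine relaxin.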 Particulars: HEK293 V1B cells, cAMP TR-FRET, 30 min; series mostly up to 115 µM; activation: at the top concentration. An excerpt: NIH Chemical Genomics Center [NCGC]
NIH Molecular Libraries Probe Production Centers Network [MLPCN]
Assay Submitter (PI): Alexander Agoulnik
The relaxin hormone is involved in the variety of biological functions in normal tissues and diseases. The role of relaxin is well-established in female reproduction and parturition, mammary gland and endometrial development, maintenance of myometrial quiescence during pregnancy. Relaxin signaling through its G protein-coupled receptor (GPCR) RXFP1 results in ECM remodeling through regulation of collagen deposition, cell invasiveness, proliferation and overall tissue homeostasis. […] Recombinant human relaxin (rhRlx) is currently being tested in clinical trials as a protective agent in congestive heart failure, in treating severe preeclampsia, and as an anti-fibrotic agent in systemic sclerosis.
Upon relaxin binding RXFP1 activation leads to the activation of adenylate cyclase (AC) via Gs. cAMP will activate PKA, which phosphorylates many signaling proteins. Thus, detection of cAMP increase is an easy and reliable indication of relaxin receptor activation. To screen for agonists of the relaxin receptor, a HEK293T cell line stably transfected with RXFP1 was used. RXFP1 activation was assayed by changes in cAMP levels as detected with a time-resolved fluorescence energy transfer (TR-FRET) cAMP detection kit.
This assay measures activation of a cell expressing […], another GPCR targeted by relaxin, to determine the selectivity of compounds for RXFP1.
NCGC Assay Protocol Summary:
This is a cell-based assay for cAMP second messenger response to screen for agonists of the RXFP2 receptor. The assay was conducted in the presence of a PDE4 inhibitor (Ro 20174). The cells were lysed and the cAMP levels were measured with a TR-FRET cAMP kit. Presence of cAMP in the cell lysate disrupts binding between the cryptate-labeled anti-cAMP and d2-labeled cAMP pair, leading to a decrease in the TR-FRET signal. Data were normalized to the controls for basal activity (buffer only) and 100% activity (29 nM porcine relaxin). The EC50 values were determined from concentration-response data modeled with the standard Hill equation
1536-well assay protocol for the HEK293 V1B cAMP assay:
(1) Add 3 ul HEK293 RXFP2 cell culture. 2000 cells/well in DMEM/F12, 10% FBS, 1x Pen/Strep (dispensed offline with MultiDrop Combi).
(3) Add 23 nl compounds in DMSO solution. Final concentration was 0.5 - 58 uM.
(4) Incubate 30 min at 37C, 5% CO2.
(5) Add 1 ul cAMP-d2 in lysis buffer (HTRF cAMP HiRange kit, CisBio).
(6) Add 1 ul anti-cAMP antibody-cryptate in lysis buffer (HTRF cAMP HiRange kit, CisBio).
(7) Incubate 30 min at room temperature.
(6) Detect the assay plate in a ViewLux plate reader (PerkinElmer) with Ex=320 nm, Em1=615 nm and Em2=665 nm.
Keywords: relaxin, RXFP1, RXFP2, G-protein coupled receptor, cAMP, agonist, high throughput screening, MLSMR, MLSCN, NIH Roadmap, qHTS and NCGC
For `CCC(Oc1cc(Cl)ccc1Cl)C(=O)N1CCC2(CC1)OCCO2` (configuration not stated), the “activation” value is 1.95%.

As for `CCNC(=O)[C@H]1O[C@@H](n2cnc3c(N)ncnc32)[C@H](O)[C@@H]1O`, the Potency was 1.94 µM (active).

Regarding `O=c1[nH]c(O)c(N=Nc2ccc([N+](=O)[O-])cc2)c(=O)[nH]1`, the Potency is 17.3 µM (active).

In the case of `Nc1ncc2[nH]cnc2n1`, the Potency is 24.5 µM (active).

As to `O=C1OCc2cc(N=Nc3c(O)[nH]c(=O)[nH]c3=O)ccc21`, the Potency was 15.4 µM (active).

`O=C(O)c1sc2cc(Cl)ccc2c1Cl`: the Potency is 19.4 µM (active).

As to `Cn1c(O)c(N=Nc2cccc(S(=O)(=O)N3CCOCC3)c2)c(=O)n(C)c1=O`, the Potency is 13.8 µM (active).

The record behind these values is PubChem BioAssay AID492948 (National Center for Advancing Translational Sciences (NCATS), 2010).
